{
  "source": "PubChem BioAssay (NCATS)",
  "note": "Results filed as inconclusive are left out. Where a call stands in place of a potency, no number is given. The source made the active and inactive calls. Calls follow the shape of the dose curve; as a rule, active = well fitted cell-killing curve with a large enough effect; inconclusive = small, poorly fitted or top-dose-only effect; inactive = flat fitted curve, though single readings scatter. Potency is read from the fitted curve at half-maximal effect.",
  "data": [
    {"test": "Cell Viability - LYMP2-007 (AID 979);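 also: cells exposed to compound for 24 h before reading; nearly all actives have a fitted effect of over 60% in size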", "conditions": "LYMP2-007 lymphoblastoid cell viability; series mostly up to 92.2 µM", "description": "NIH Chemical Genomics Center [NCGC]\nNIH Molecular Libraries Screening Centers Network [MLSCN]\nNational Institutes of Environmental Health Sciences [NIEHS]\nNational Toxicology Program [NTP]\nWe have developed a 1536-well cell-based assay for quantitative high throughput screening (qHTS) against a number of cell lines to determine in vitro cytotoxicity of small molecules. This particular assay uses a human lymphoblastoid cell line (LYMP2-007) purchased from Coriell Institute for Medical Research.\nNCGC Assay Protocol Summary:\nThe CellTiter-Glo luminescent cell viability assay (Promega) is a homogeneous method to measure the number of viable cells in culture. The end point readout of this assay is based on quantitation of intracellular ATP, an indicator of metabolic activity, using the luciferase reaction. Luciferase catalyzes the oxidation of beetle Luciferin to oxyluciferin and light in the presence of ATP. The luminescent signal is proportional to amount of ATP present.\nUsing the CellTiter-Glo luminescent cell viability assay, the amount of cellular ATP was measured in the lymphoblastoid cell line with complete culture medium following compound treatment for 24 hours. The assay was performed in opaque white Kalypsys 1536-well plates. In the screen, tetraoctylammonium bromide was used as positive control. Library compounds were measured for their ability to cause acute toxicity in the cell line, as reflected by a decrease in intracellular ATP levels, in a concentration-dependent manner. […] AC50 values were determined from concentration-response data modeled with the standard Hill equation.\nqHTS protocol for CellTiter Glo lymphoblastoid cellular assay\n[Step] [Parameter] [Value] [Description]\n1. Reagent; 5 uL; 2500 lymphoblastoid cells/well\n2. Time; 5 hr; 37 C incubation\n4. Controls; 23 nL; Tetraoctylammonium bromide 6.4pM to 92 uM\n5. Time; 24 hr; 37 C incubation\n6. Reagent; 5 uL; CellTiter Glo reagent\n7. Time; 30 min; Room Temperature\n8. Detection; Luminescence; Viewlux plate reader\nKeywords: cell viability, cytotoxicity, lymphoblastoid cell line, luminescence, NTPHTS, NTPHTS_NCGC, NIEHS, DSSTox, MLSMR, MLSCN, NIH Roadmap, qHTS, NCGC", "values": [
      {"smiles": "Oc1ccccc1O", "Potency": "inactive"},
      {"smiles": "COc1cc(CNC(=O)CCCC/C=C/C(C)C)ccc1O", "Potency": "inactive"},
      {"smiles": "N=C1N=C(N)c2cc3ccccc3cc21", "Potency": "39.8 µM (active)"},
      {"smiles": "CN1CCC[C@H]1c1cccnc1", "Potency": "inactive"},
      {"smiles": "CN(C)CCC(c1ccc(Cl)cc1)c1ccccn1", "note": "(configuration not stated)", "Potency": "inactive"},
      {"smiles": "CC(C)NCC(O)COc1cccc2ccccc12", "note": "(configuration not stated)", "Potency": "inactive"},
      {"smiles": "Nc1ccc(O)c([N+](=O)[O-])c1", "Potency": "inactive"},
      {"smiles": "CC1(C)S[C@@H]2[C@H](NC(=O)[C@H](N)c3ccccc3)C(=O)N2[C@H]1C(=O)O", "Potency": "inactive"},
      {"smiles": "CN(C)c1ccc(N=NS(=O)(=O)O)cc1", "Potency": "inactive"},
      {"smiles": "O=C(O)c1cc(O)c(O)c(O)c1", "Potency": "inactive"},
      {"smiles": "CCCOC(=O)c1ccc(O)cc1", "Potency": "inactive"},
      {"smiles": "S=c1[nH]c2ccccc2s1", "Potency": "inactive"},
      {"smiles": "Nc1nc2ccc([N+](=O)[O-])cc2s1", "Potency": "inactive"},
      {"smiles": "CCCCCCCCCCCCCCCCCC(=O)O", "Potency": "inactive"},
      {"smiles": "Nc1ccc([N+](=O)[O-])cc1O", "Potency": "inactive"},
      {"smiles": "NCCO", "Potency": "inactive"},
      {"smiles": "Nc1ccc(O)c(C(=O)O)c1", "Potency": "inactive"},
      {"smiles": "CN(C)c1ccc(C(=C2C=CC(=[N+](C)C)C=C2)c2ccccc2)cc1", "Potency": "0.251 µM (active)"},
      {"smiles": "O=c1cc(-c2ccccc2)oc2ccccc12", "Potency": "inactive"},
      {"smiles": "C#C[C@]1(O)CC[C@H]2[C@@H]3CCc4cc(O)ccc4[C@H]3CC[C@@]21C", "Potency": "inactive"},
      {"smiles": "COc1cc(/C=C/C(=O)CC(=O)/C=C/c2ccc(O)c(OC)c2)ccc1O", "Potency": "25.1 µM (active)"},
      {"smiles": "O=C(O)/C=C\\C(=O)O", "Potency": "inactive"}
    ]}
  ]
}
